# Test results from PubChem BioAssay (NCATS).
# Several values for one entry are separate records, joined by “and”; a condition that tells them apart may be missing. Identical values can stand only once. Records with an inconclusive call do not appear. Activity calls are given as the source filed them. The call rests on the fitted dose curve; in most records, active means well fitted cell-killing curve with a large enough effect; inconclusive means small, poorly fitted or top-dose-only effect, or effect the other way; inactive means no such curve, though single readings can be large or run the other way.
# Assay: Viability qHTS for spleen associated tyrosine kinase inhibitor (SYKi) drug resistant MV4-11 cells (AID 1963824); further: nearly all actives have a fitted effect of over 35% in size
# Conditions: SYKi-resistant MV4-11 viability, CellTiter-Glo, 72 h; series mostly up to 45 µM
# Excerpt: Department of Medicine, Hematology/Oncology
# University Hospital Frankfurt, Germany.
# Trials have shown promising clinical activity of the selective SYK inhibitor entospletinib in patients with high expressing HOXA9/MEIS1 acute leukemias. As the development of resistance mechanisms is a common problem in the use of targeted drugs, we performed a chemical library screen to identify drug sensitivities in SYK inhibitor resistant AML cells. […] Glucocorticoids are potent immunosuppressants which work in part by inhibiting the transcription of cytokine genes.
# Described herein is a viability screen to look for activity in the SYK inhibitor drug resistant cell line against four NCATS compound libraries (MIPE 5.0, NPC, NPACT, and Kinase) totaling 11372 compounds. Active hits were reacquired for confirmation and further secondary assay testing.
# SEQUENCE No. (e.g., 1, 2, 3, etc.); […] (e.g., Cells, Incubation, Reagent, etc.); VALUE; DESCRIPTION.
# 1; Media; 2uL; white, solid-bottom Corning assay plate.
# 2; Compounds; 23nL; Echo acoustic dispenser.
# 3; Cell; 5uL; 500 cells per well.
# 4: Incubation; 72hr; 37 C, 5% CO2, 95% humidity.
# 5; Reagent; 3uL; CellTiter-Glo reagent (Promega).
# 6; Incubation; 10min; room temperature.
# 7; Detection; Luminescence; ViewLux plate reader (PerkinElmer).
# NOTES (numbers refer to Sequence numbers above
# 1. Quantitative high-throughput screening (qHTS) of small molecule compounds was conducted on drug resistant SYKi MV4-11 cell line.
# 2. Twenty-three nanoliter of small molecule compounds were added to each assay plates using the Echo acoustic dispenser (Beckman Coulter).
# 3. Cells were seeded into the assay plates at a final density of 500 cells in 5uL of media per well using the Multidrop Combi dispenser.
# 4. Plates were covered with stainless steel gasketed lids and incubated for 72 hours at standard cell culture conditions.
# 5. Viability was assessed by adding 3uL of CellTiter-Glo detection reagent (Promega).
# 6. Plates were covered with gasket lids and incubated for 10 minutes at room temperature.
# 7. Luminescence was measured on a ViewLux plate reader (PerkinElmer).
# Potency means the concentration at half of the fitted maximal effect.
row,SMILES,Potency
1,COC1C(O)C(OC2CCC3(C=O)C(CCC4C3CCC3(C)C(C5=CC(=O)OC5)CCC43O)C2)OC(C)C1OC1OC(CO)C(O)C(O)C1O (stereo not given),0.172 µM (active)
2,CCCC[N+]1(C)[C@@H]2CC(OC(=O)[C@H](CO)c3ccccc3)C[C@H]1[C@@H]1O[C@@H]12 (stereo not given in full),inactive
3,O=C(O)Cc1ccccc1,inactive
4,CC(=O)OC1(c2ccccc2)CCN(CCc2ccccc2)CC1,44.1 µM (active)
5,C/C=C(\C)C(=O)OC1CC2C(C)(C)OC(=O)CC(OC(C)=O)C2(C)C2CC(OC(=O)C(C)C)C3(C)C(c4ccoc4)CC4OC43C12C (stereo not given),inactive
6,C[C@H](NC(=O)Cc1cc(F)cc(F)c1)C(=O)N[C@@H]1N=C(c2ccccc2)c2ccccc2N(C)C1=O,inactive
7,C=C(CO)[C@@]12O[C@@H]1[C@@]1(C)C(=CC2=O)CC[C@@H](O)[C@@H]1C,5.17 µM (active)
8,CC(=O)Nc1cc([As](=O)(O)O)ccc1O,inactive
9,C[C@H]1CCC[C@H](O)CCC/C=C/c2cc(O)cc(O)c2C(=O)O1,9.2 µM (active)
10,CC(C)C(Br)C(=O)NC(N)=O (stereo not given),inactive
11,C[C@]12CC[C@@H](O)C[C@@H]1CC[C@@H]1[C@@H]2CC[C@]2(C)C(=O)[C@@H](Br)C[C@@H]12,11.6 µM (active)
12,CNC(C)(C)Cc1ccccc1,inactive
13,O=C(N[C@@H](COc1ccc2[nH]c(=O)[nH]c2c1)c1ccccc1)c1cccn(Cc2ccc(F)c(F)c2)c1=O,11.6 µM (active)
14,CCN(C(C)=O)c1cccc(-c2ccnc3c(C#N)cnn23)c1,inactive
15,O=C(CCCN1CCC2(CC1)C(=O)NCN2c1ccccc1)c1ccc(F)cc1,inactive
16,O=C(NCCN1CCC2(CC1)C(=O)NCN2c1cccc(F)c1)c1ccc2ccccc2c1,5.8 µM (active)
17,OCCOc1ccccc1,inactive
18,COc1cc(C(=O)N2CC[C@@H](O)[C@@H](N)C2)cc2nc(-c3cc4ccccc4n3CC3CC3)n(C)c12,9.34 µM (active)
19,CN(C)C(=S)SSC(=S)N(C)C,4.73 µM (active)
20,COc1ccc(CCNCc2ccc(OC)c3ccccc23)cc1,8.2 µM (active)

row,SMILES,Potency
1,CC[C@@H]1/C=C/C=C/C[C@H](C)C(O)[C@](C)(O)C(=O)[C@H](C)C(O)[C@H](C)C(=O)[C@H](C)[C@@H](O)[C@H](C)/C=C/C(=O)O[C@H]2[C@@H](C)[C@@H](CC1)O[C@]1(O[C@H](C[C@H](C)O)[C@H](C)CC1=O)[C@@H]2C (stereo not given in full),0.0123 µM (active)
2,Cc1c(Cl)c(OCC(=O)N2CCN(C)CC2)nc2sc(C(=O)NC3CC3)c(N)c12,inactive
3,CC1=CC2/C=C(\C)CCC(O)C3OC(C)(C)OC3CC(=O)OC23C(=O)NC(CC(C)C)C3C1C (stereo not given),12.6 µM (active)
4,CC(C(=O)c1ccccc1)N(C)C (stereo not given),inactive
5,NC(=O)c1ncn2c1CN=C(c1ccccc1Br)c1cc(F)ccc1-2,inactive
6,CN1CCC(O)(c2ccc(F)cc2)C(C(=O)c2ccc(F)cc2)C1 (stereo not given),inactive
7,CN1C(=O)NC(=O)C(C)(C2=CCCCC2)C1=O (stereo not given),inactive
8,CCNC(=O)C[C@@H]1N=C(c2ccc(Cl)cc2)c2cc(OC)ccc2-n2c(C)nnc21,461 nM (active) and 417 nM (active)
9,CO[C@@H]1[C@H](O)[C@@H](O[C@@H]2C[C@H]3CC[C@@H]4C(CC[C@]5(C)[C@@H](C6=CC(=O)OC6)CC[C@]45O)[C@@]3(C)[C@H](O)C2)O[C@H](C)[C@@H]1O (stereo not given in full),0.0282 µM (active)
10,C=C(C)[C@H]1Cc2c(ccc3c2O[C@@H]2COc4cc(OC)c(OC)cc4[C@@H]2C3=O)O1,0.0376 µM (active)
11,CN1C(=O)C(Cc2ccc3ccccc3c2)N=C(c2ccc(O)cc2)c2cc(Cl)ccc21 (stereo not given),13 µM (active)
12,C=C1[C@@H](C)C2[C@H](Cc3ccccc3)NC(=O)[C@@]23C(/C=C/C[C@H](C)C[C@@](C)(O)/C=C/[C@@H]3OC(C)=O)[C@@H]1O (stereo not given in full),0.92 µM (active)
13,Clc1ccccc1C(c1ccccc1)(c1ccccc1)n1cccn1,16.6 µM (active)
14,C[C@@H](C1CC[C@@]2(O)C3=CC(=O)[C@@H]4C[C@@H](O)[C@@H](O)C[C@]4(C)[C@H]3CC[C@]12C)[C@H](O)CCC(C)(C)O (stereo not given in full),inactive
15,CN1C[C@H](CNC(=O)OCc2ccccc2)C[C@@H]2c3cccc4c3c(cn4C)C[C@H]21,8.41 µM (active)
16,OCCCCC#Cc1cncc(OC[C@@H]2CCN2)c1,inactive
17,C[C@]12CCC(=O)C=C1CC[C@@H]1[C@H]3CC[C@](C)(O)[C@@]3(C)CC[C@@H]12,21.9 µM (active)
18,N[C@@H](Cc1ccc(Oc2cc(I)c(O)c(I)c2)c(I)c1)C(=O)O,inactive
19,CN(C(=O)C(c1ccccc1)c1ccccc1)[C@H](CN1CC[C@H](O)C1)c1ccccc1,20.6 µM (active)
20,C[C@]12CC[C@H](O)CC1=CC[C@@H]1C2CC[C@]2(C)[C@@H](C3=CC(=O)OC3)CC[C@]12O (stereo not given in full),4.04 µM (active)
